High-throughput results as filed in PubChem.
Only some compounds are listed: those with a hit (about 8% of all), similar ones and a draw of the others.
SARS PLP yeast = qHTS of Yeast-based Assay for SARS-CoV PLP. Potency, µM (titrated, usually from 32.9 µM), for inactives: at the highest dose activity, positive = growth rescue, usual class: activators. S. cerevisiae expressing SARS-CoV PLpro, growth rescue. AID 485353, 2010. 330,000 tested, 0.19% active; calls by dose curve; note: potency is the fitted concentration of half-maximal effect; 0% is about no effect; nearly all actives have a fitted effect of over 55% in size
HCV inh = qHTS Assay for Inhibitors of Hepatitis C Virus (HCV); Huh7.5.1 HCVcc-Cre infection, luciferase reporter, 44 h; 340,000 tested, 3.4% active; Potency, µM (series often up to 41.8 µM), inactives show at the highest dose activity change, negative = inhibition, usual class: inhibitors; AID 651820, 2012; active = well fitted inhibition curve with a large enough effect; inconclusive = small, poorly fitted or top-dose-only effect, or another doubt; inactive = no such curve, though single readings can be large or run the other way; note: potency is the fitted concentration of half-maximal effect; % is set by controls: 0 for no effect and ±100 for the full control effect
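HCVcc-Cre virus at an moi near 0.5 was added right after compound to cells cultured 4 h from seeding (1,000 cells/well). Luciferase activity was determined 44 h later, 15 min after substrate addition at RT.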
HCMV antiviral = qHTS Assay for inhibitors of the human cytomegalovirus (HCMV). HFF cells, HCMV-luciferase reporter, 72 h; active compounds read low. activity change, negative = inhibition, % at 57.5 µM. 410,000 tested, 4.5% active. AID 1259415, 2018; in the data active = activity change below about -60%; inconclusive = no clear call, values can overlap the other calls; inactive = above about -39%; note: % is set by controls: 0 for no effect and ±100 for the full control effect
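Two compound doses tested in HFFs infected with HCMV-luciferase, MOI 1 PFU/cell, 72 h at 37C. Lysate luminescence read with OneGlo; data normalized against buffer-only and 10uM Salinomycin inhibitor controls.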
Lassa entry inh = qHTS for Inhibitors of binding or entry into cells for Lassa Virus; AID 540256, 2011; Lassa virus pseudotype entry inhibition, cell reporter; Potency, µM (doses to about 37.9 µM), without a hit: at the highest dose activity change, negative = inhibition, actives largely listed as inhibitors; 300,000 tested, 1.2% active; calls by dose curve; tested in HEK293 cells; note: potency is the fitted concentration of half-maximal effect; % is set by controls: 0 for no effect and ±100 for the full control effect; nearly all actives have a fitted effect of over 50% in size
FMDV inh = High Throughput Screening for Foot and Mouth Disease Virus Antivirals | FMDV antiviral cell-based qHTS | 410,000 tested, 1.2% active | Potency, µM (doses to about 57.9 µM), for inactives: at the top dose activity change, negative = inhibition, usual class: inhibitors; calls by dose curve; tested in HEK293T cells; note: read-out not given here; potency is the fitted concentration of half-maximal effect; % is set by controls: 0 for no effect and ±100 for the full control effect; nearly all actives have a fitted effect of over 45% in size
MARV entry inh = qHTS for inhibitors of binding or entry into cells for Marburg Virus; Marburg virus pseudotyped entry inhibition, cell reporter; Potency, µM (highest dose often 37.8 µM), without a hit: top-dose activity change, negative = inhibition, usual class: inhibitors; 300,000 tested, 1.8% active; AID 540276, 2011; calls by dose curve; tested in HEK293 cells; note: potency is the fitted concentration of half-maximal effect; % is set by controls: 0 for no effect and ±100 for the full control effect
An asterisk follows results filed as active; ? = inconclusive; . = no result shown; + = active, no number; ! = not active in a repeat; [ ] = another dose, or the depositor's remark.

SMILES	SARS PLP yeast	HCV inh	HCMV antiviral	Lassa entry inh	FMDV inh	MARV entry inh
COc1ccc(/C=C2\SC(=S)N(NC(=O)c3ccncc3)C2=O)cc1OC	0%	.	.	.	.	.
COc1cc2c(C(=O)N3CCN(C)CC3)c(C)n(C)c2cc1Br	2%	-16%	3	-6%	0%	-8%
Cc1ccsc1C(=O)NNC(=O)c1cccc(S(=O)(=O)N2CCCC2)c1	-5%	5%	+	19%	-2%	7%
O=C(c1cnc2ccccn2c1=O)N1CCCc2ccccc21	1%	-3%	-64*	-2%	0%	17%
CCC[C@H]1CN(Cc2ccccc2)C(=O)[C@H]1CC(=O)NC	.	.	.	-4%[46.1 µM]	.	.
O=C(Nc1cccc(S(=O)(=O)Nc2ccccc2Cl)c1)c1ccc(Cl)nc1	-4%	?	-86*	?	28µM*	?
Fc1cc(Br)ccc1Nc1c2c(nc3nc(-c4cccs4)nn13)CCCC2	.	.	-60*	?	?	.
COc1ccc(NCc2cc3ccc(OC)cc3n(CC(=O)Nc3cccc(OC)c3)c2=O)cc1	.	.	2	-5%[46.1 µM]	-11%	.
Brc1ccccc1OCCCCn1cnc2ccccc21	-2%	10µM*	-60*	?	-25%	?
CCCSC1=C(C#N)C(c2ccccc2C)CC(=O)N1 (stereo not given)	5%	-12%	-99*	-15%	?	?
O=C(CSc1nc2ccccc2c(=O)n1Cc1ccco1)N1CCCCCC1	-2%	11µM*	?	?	?	-15%
CC1CN=C(c2cc(Cl)c(N)c(Cl)c2)c2c3ccccc3nn21 (stereo not given)	.	.	79	.	.	.
CN(c1ccccc1)S(=O)(=O)c1cccc(NC(=O)C2CCCO2)c1 (stereo not given)	9%	5%	-62*	?	-5%	?
CC(Oc1ccc(Cl)cc1Cl)c1nc(-c2ccc(NC(=O)c3cccnc3)cc2)no1 (stereo not given)	-3%	11µM*!	-72*	?	28µM*	11µM*
COc1ccc(CNC(=O)CSc2ncc3c(n2)-c2cc(Cl)ccc2N(C)S3(=O)=O)cc1	.	.	-1	-3%[46.1 µM]	-23%	.
CCOC(=O)CSc1nnc(-c2c[nH]c3ccccc23)n1CC	-5%	16%	-11	.	-18%	.
COc1ccc(OC)c(CCNC(=O)CCc2cn(Cc3cc(C)ccc3C)c3ccccc23)c1	.	.	-25	-12%[46.1 µM]	-10%	.
O=[N+]([O-])c1ccccc1/C=N/N1CCN(c2ccncc2S(=O)(=O)N2CCCCC2)CC1	-58%	?	5	?	?	?
Cc1cccc(-n2cc(CN(C)Cc3nccn3C)c(-c3cccc(F)c3)n2)c1	0%	?	6	.	-18%	.
COc1ccccc1C(c1nnnn1Cc1ccco1)N1CCN(c2cccc(C)c2C)CC1 (stereo not given)	-4%	13µM*	-27	9.2µM*	-3%	?
CCNc1ccc(Br)cc(C(=O)/C=C/c2ccc(Cl)cc2)c1=O	-32%	?	.	-5%	?	?
COc1ccccc1NC(=O)COc1ccc(/C=N/NC(=O)CSCc2cc(C)cc(C)c2)cc1	-2%	-27%	5	-6%	?	?
Cc1oc2ccc(O)c(CN3CCCC3)c2c1C(=O)Nc1cccc(Cl)c1C	.	.	-6	9%[46.1 µM]	0%	-11%[46.1 µM]
CCC1=C(CC2NCCc3ccccc32)CC2c3cc(OC)c(OC)cc3CCN2C1 (stereo not given)	.	?	-100*	?	?	?
COc1cccc(/C=N/NC(=O)c2ccc(-c3ccccc3)cc2)c1O	?	?	-98*	5.6µM*	-27%	3.2µM*
COC(=O)c1cc(=O)n(-c2ccc(F)cc2)c(=Nc2ccc(F)cc2)s1	-67%	?	64	-17%	22µM*	?
COc1ccc(N2C(=O)/C(=C/c3ccc([N+](=O)[O-])cc3)C=C2c2ccccc2)cc1	2%	?	-101*	?	.	-17%
CC(=O)Nc1sc(C)c(C)c1C(=O)OCC(=O)N(CC(C)C)c1c(N)n(Cc2ccccc2)c(=O)[nH]c1=O	-6%	5µM*	-31	5%	-10%	10%[46.1 µM]
